# In all, about 5,500 compounds went through this assay and about 2,000 (36%) were called active. Roughly 18% stayed inconclusive and do not appear here. Some of the results follow. Unmarked numbers belong to inactive results. No stated cut-off is given here; in the data, active means normalized growth mostly below about 0.91 (no sharp cut-off); inconclusive means no clear call, values can overlap the other calls; inactive means mostly above about 0.92.
# Experiment: chemical genetic growth profiling, strain panel (AID 1159580);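 further: tested at 20 µM; growth read once vehicle control cultures reached saturation at 30 °C; 1 = growth at the plate median or of vehicle wells; lower values mean less growth of the strain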
# Settings: S. cerevisiae deletion strains, growth OD
compound,measurement,setting,value
O=[N+]([O-])c1ccccc1CS(=O)(=O)c1nc2ccccc2s1,normalized growth,"locus YAR019C, strain CDC15, active compounds read low",0.862 (active)
same,normalized growth,"locus YBL105C, strain PKC1, active compounds read low",0.895 (active)
same,normalized growth,"locus YBR135W, strain CKS1, active compounds read low",0.89 (active)
same,normalized growth,"locus YBR136W, strain MEC1, active compounds read low",0.883 (active)
same,normalized growth,"locus YBR160W, strain CDC28, active compounds read low",0.886 (active)
same,normalized growth,"locus YDL017W, strain CDC7, active compounds read low",0.894 (active)
same,normalized growth,"locus YDL028C, strain MPS1, active compounds read low",0.892 (active)
same,normalized growth,"locus YDL101C, strain DUN1, active compounds read low",0.889 (active)
same,normalized growth,"locus YDL108W, strain KIN28, active compounds read low",0.889 (active)
same,normalized growth,"locus YDL132W, strain cdc53, active compounds read low",0.828 (active)
same,normalized growth,"locus YDL214C, strain PRR2, active compounds read low",0.884
same,normalized growth,"locus YDR052C, strain DBF4, active compounds read low",0.87 (active)
same,normalized growth,"locus YDR054C, strain cdc34, active compounds read low",0.855 (active)
same,normalized growth,"locus YDR226W, strain ADK1, active compounds read low",0.878 (active)
same,normalized growth,"locus YDR477W, strain SNF1, active compounds read low",0.728
same,normalized growth,"locus YER123W, strain YCK3, active compounds read low",0.821
same,normalized growth,"locus YER133W, strain GLC7, active compounds read low",0.773
same,normalized growth,"locus YFL009W, strain cdc4, active compounds read low",0.855 (active)
same,normalized growth,"locus YFL029C, strain CAK1, active compounds read low",0.849 (active)
same,normalized growth,"locus YFR003C, strain YPI1, active compounds read low",0.904
same,normalized growth,"locus YFR019W, strain FAB1, active compounds read low",0.933
same,normalized growth,"locus YFR028C, strain CDC14, active compounds read low",0.863 (active)
same,normalized growth,"locus YGR040W, strain KSS1, active compounds read low",0.791
same,normalized growth,"locus YGR052W, strain FMP48, active compounds read low",0.835
same,normalized growth,"locus YGR092W, strain DBF2, active compounds read low",0.537
same,normalized growth,"locus YHR030C, strain SLT2, active compounds read low",0.671 (active)
same,normalized growth,"locus YHR079C, strain IRE1, active compounds read low",0.946
same,normalized growth,"locus YHR082C, strain KSP1, active compounds read low",0.949
same,normalized growth,"locus YHR205W, strain SCH9, active compounds read low",0.933
same,normalized growth,"locus YIL147C, strain SLN1, active compounds read low",0.894
same,normalized growth,"locus YJL095W, strain BCK1, active compounds read low",0.616
same,normalized growth,"locus YJL128C, strain PBS2, active compounds read low",0.953
same,normalized growth,"locus YJL157C, strain FAR1, active compounds read low",0.867
same,normalized growth,"locus YJR016C, strain ILV3, active compounds read low",0.871 (active)
same,normalized growth,"locus YJR066W, strain TOR1 (second series), active compounds read low",0.832
same,normalized growth,"locus YJR066W, strain TOR1, active compounds read low",0.753
same,normalized growth,"locus YKL048C, strain ELM1, active compounds read low",0.755 (active)
same,normalized growth,"locus YKL067W, strain YNK1, active compounds read low",0.921
same,normalized growth,"locus YKL101W, strain HSL1, active compounds read low",0.902
same,normalized growth,"locus YKL193C, strain SDS22, active compounds read low",0.864 (active)
same,normalized growth,"locus YKL203C, strain TOR2, active compounds read low",0.711 (active)
same,normalized growth,"locus YLR113W, strain HOG1, active compounds read low",0.887
same,normalized growth,"locus YLR133W, strain CKI1, active compounds read low",0.916
same,normalized growth,"locus YLR403W, strain SFP1, active compounds read low",0.503 (active)
same,normalized growth,"locus YML070W, strain DAK1, active compounds read low",0.881
same,normalized growth,"locus YMR001C, strain CDC5, active compounds read low",0.891
same,normalized growth,"locus YMR205C, strain PFK2 (second series), active compounds read low",0.91
same,normalized growth,"locus YMR277W, strain FCP1, active compounds read low",0.852 (active)
same,normalized growth,"locus YNL006W, strain LST8, active compounds read low",0.894 (active)
same,normalized growth,"locus YNL020C, strain ARK1, active compounds read low",0.918
same,normalized growth,"locus YNL161W, strain CBK1, active compounds read low",0.885 (active)
same,normalized growth,"locus YNL183C, strain NPR1, active compounds read low",0.871
same,normalized growth,"locus YNL207W, strain RIO2, active compounds read low",0.852 (active)
same,normalized growth,"locus YNL222W, strain SSU72, active compounds read low",0.886 (active)
same,normalized growth,"locus YNL307C, strain MCK1 (second series), active compounds read low",0.655
same,normalized growth,"locus YOL078W, strain AVO1, active compounds read low",0.834 (active)
same,normalized growth,"locus YOL136C, strain PFK27, active compounds read low",0.843
same,normalized growth,"locus YOR061W, strain CKA2, active compounds read low",0.908
same,normalized growth,"locus YOR119C, strain RIO1, active compounds read low",0.734
same,normalized growth,"locus YOR231W, strain MKK1, active compounds read low",0.91
same,normalized growth,"locus YOR329C, strain SCD5, active compounds read low",0.896 (active)
same,normalized growth,"locus YPL031C, strain PHO85, active compounds read low",0.704
same,normalized growth,"locus YPL153C, strain RAD53, active compounds read low",0.764
same,normalized growth,"locus YPL204W, strain HRR25, active compounds read low",0.678
same,normalized growth,"locus YPL209C, strain IPL1, active compounds read low",0.882 (active)
same,normalized growth,"locus YPL256C, strain CLN2, active compounds read low",1.08
same,normalized growth,"locus YPR025C, strain CCL1, active compounds read low",0.892 (active)
same,normalized growth,"locus YPR106W, strain ISR1, active compounds read low",0.966
same,normalized growth,"locus YPR111W, strain DBF20, active compounds read low",0.952
same,normalized growth,"strain NNK1, active compounds read low",0.93
same,normalized growth,"strain TSCII, active compounds read low",0.848 (active)

# — PubChem BioAssay AID1159580 (chemical genetic matrix, 2015)
